Results filed as inconclusive are left out. Calls of active or inactive are those of the source. Unless noted, the call rests on the fitted dose curve; in most records, active means well fitted curve in the direction sought with a large enough effect in the repeat runs; inconclusive means weak or mixed curves; inactive means no such curve, though single readings can be large; an effect the other way counts as inactive or inconclusive.
Legend:
[1] = qHTS assay to identify aromatase inhibitors - cell viability counter screen (AID 743084);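 further: cells stimulated with testosterone during compound exposure; nearly all actives have a fitted effect of over 55% in size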
[2] = target: Aryl hydrocarbon receptor (Homo sapiens) (UniProt P35869); experiment: qHTS assay to identify small molecule that activate the aryl hydrocarbon receptor (AhR) signaling pathway (AID 743085);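 further: HG2L7.5c1 human HepG2 liver cells with stably integrated DRE-driven firefly reporter; series mostly up to about 70 µM; nearly all actives have a fitted effect of over 15% in size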
Chain of Aryl hydrocarbon receptor (Homo sapiens) (P35869 whole entry, looked up): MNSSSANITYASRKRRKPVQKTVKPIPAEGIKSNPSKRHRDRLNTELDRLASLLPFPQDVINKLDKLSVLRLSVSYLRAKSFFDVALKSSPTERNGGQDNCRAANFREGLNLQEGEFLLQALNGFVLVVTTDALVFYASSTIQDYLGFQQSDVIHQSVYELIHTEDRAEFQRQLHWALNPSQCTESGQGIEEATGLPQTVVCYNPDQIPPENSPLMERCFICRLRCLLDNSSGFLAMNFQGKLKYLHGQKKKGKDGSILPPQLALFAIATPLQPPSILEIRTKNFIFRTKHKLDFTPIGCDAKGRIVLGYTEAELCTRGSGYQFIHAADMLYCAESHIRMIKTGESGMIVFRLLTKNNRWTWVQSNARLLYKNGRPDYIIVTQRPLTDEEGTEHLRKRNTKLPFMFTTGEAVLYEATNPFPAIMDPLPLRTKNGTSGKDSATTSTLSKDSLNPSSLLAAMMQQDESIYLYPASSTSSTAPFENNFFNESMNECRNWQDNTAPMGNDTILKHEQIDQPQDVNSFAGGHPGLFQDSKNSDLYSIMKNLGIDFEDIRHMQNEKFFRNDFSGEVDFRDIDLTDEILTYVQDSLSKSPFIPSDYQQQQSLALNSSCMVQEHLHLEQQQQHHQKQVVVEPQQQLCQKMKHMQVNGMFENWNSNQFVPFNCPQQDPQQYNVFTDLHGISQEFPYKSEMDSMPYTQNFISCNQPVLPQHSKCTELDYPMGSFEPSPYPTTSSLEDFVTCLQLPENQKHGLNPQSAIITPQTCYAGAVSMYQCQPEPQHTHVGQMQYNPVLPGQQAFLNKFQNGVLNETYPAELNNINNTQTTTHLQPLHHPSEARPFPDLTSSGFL
Procedure, shortened: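 Stably transfected human liver carcinoma cells (HG2L7.5c1; 20 DRE-firefly luciferase) were incubated 5 h, dosed, and kept 24 h at 37C. Agonism was scored from increased luciferase luminescence.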

[3] = qHTS assay to identify small molecule that activate the aryl hydrocarbon receptor (AhR) signaling pathway - cell viability counter screen (AID 743086);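 further: HepG2 liver cells carrying the AhR DRE luciferase reporter; series mostly up to about 70 µM; nearly all actives have a fitted effect of over 45% in size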
Procedure, shortened: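 HepG2-AhR-luc (HG2L7.5c1) cells, 4000/well, were preincubated 5 h at 37C, exposed to compound in qHTS format for 24 hr at 37C, then given CellTiter-Fluor for 30 min; viability was read as fluorescence in the reporter wells.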

[4] = target: Peroxisome proliferator-activated receptor gamma (Homo sapiens) (UniProt P37231); experiment: qHTS assay to identify small molecule agonists of the peroxisome proliferator-activated receptor gamma (PPARg) signaling pathway (AID 743094; active means well fitted activation curve with a large enough effect in the signal ratio in the repeat runs, not every such curve was filed as active; the % refers to the signal ratio)
Chain of Peroxisome proliferator-activated receptor gamma (Homo sapiens) (P37231 whole entry, looked up): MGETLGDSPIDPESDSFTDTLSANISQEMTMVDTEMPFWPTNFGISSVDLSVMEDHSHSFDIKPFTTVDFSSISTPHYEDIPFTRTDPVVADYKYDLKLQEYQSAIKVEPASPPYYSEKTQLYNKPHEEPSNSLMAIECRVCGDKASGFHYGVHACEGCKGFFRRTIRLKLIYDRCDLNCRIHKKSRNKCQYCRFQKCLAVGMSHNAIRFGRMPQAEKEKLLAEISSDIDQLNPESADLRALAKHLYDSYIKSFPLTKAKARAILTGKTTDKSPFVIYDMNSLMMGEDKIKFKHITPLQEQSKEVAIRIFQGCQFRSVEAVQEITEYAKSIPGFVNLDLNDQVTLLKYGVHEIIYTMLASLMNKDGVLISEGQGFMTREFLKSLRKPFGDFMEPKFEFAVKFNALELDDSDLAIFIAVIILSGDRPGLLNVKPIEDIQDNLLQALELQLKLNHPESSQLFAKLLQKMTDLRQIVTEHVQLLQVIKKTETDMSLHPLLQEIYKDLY
Procedure, shortened: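 GeneBLAzer PPARg UAS-bla HEK293H cells carrying a stably integrated beta-lactamase reporter were pre-incubated 5 h at 37C, then exposed to compounds in DMSO for 17 h at 37C; LiveBLAzer B/G FRET substrate was added for 1 h at room temperature and fluorescence read.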

[5] = qHTS assay to identify small molecule phospholipidosis (PLD) inducers (AID 1259344; active means well fitted curve in the direction sought with a large enough effect; an effect the other way counts as inactive or inconclusive)
Procedure, shortened: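 HepG2 cells grown on collagen I take up LipidTOX Red while exposed to compound for 24 h; after fixation they are imaged at 20x and pit metrics are extracted.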
On the % scale 0 is the no-effect control and ±100 the full control effect.

C[N+](C)(CCCCCC[N+](C)(C)C1c2ccccc2-c2ccccc21)C1c2ccccc2-c2ccccc21
inactive: Potency [1] | Potency [2] | Potency [3] | Potency [4] | Potency [5]

C/C(=C(\CCOC(=O)c1ccccc1)SS/C(CCOC(=O)c1ccccc1)=C(/C)N(C=O)Cc1cnc(C)nc1N)N(C=O)Cc1cnc(C)nc1N
inactive: Potency [1] | Potency [2] | Potency [3] | Potency [4] | Potency [5]

CN[C@@H]1CCc2[nH]c3ccc(C(N)=O)cc3c2C1
inactive: Potency [1] | Potency [2] | Potency [3] | Potency [4] | PLD induction [5] -1.34% [at 1.53 µM]

CCCCCCCCCCCCCCCC(=O)O[C@@H]1[C@@H](O)[C@@H](O)[C@@H]([C@H](NC(=O)[C@@H]2C[C@@H](CCC)CN2C)[C@H](C)Cl)O[C@@H]1SC
inactive: Potency [1] | Potency [2] | Potency [3] | Potency [4] | Potency [5]

CC(=O)N[C@@H](CC(=O)N[C@@H](CCC(=O)O)C(=O)O)C(=O)O
inactive: Potency [1] | Potency [2] | Potency [3] | Potency [4] | Potency [5]

NC[C@@H]1O[C@H](O[C@H]2[C@@H](O)[C@H](O[C@@H]3[C@@H](O)[C@H](N)C[C@H](N)[C@H]3O[C@H]3O[C@H](CO)[C@@H](O)[C@H](O)[C@H]3N)O[C@@H]2CO)[C@H](N)[C@@H](O)[C@@H]1O
inactive: Potency [1] | Potency [2] | Potency [3] | Potency [4] | Potency [5]

CCC(c1ccccc1)c1noc(CCN(CC)CC)n1 (stereo not given)
inactive: Potency [1] | Potency [2] | Potency [3] | Potency [4] | Potency [5]

O=C[C@H](O)[C@@H](O)[C@H](O[C@H]1O[C@H](CO)[C@@H](O[C@H]2O[C@H](CO)[C@@H](O)[C@H](O)[C@H]2O)[C@H](O)[C@H]1O)[C@H](O)CO
inactive: Potency [1] | Potency [2] | Potency [3] | Potency [4] | Potency [5]

NCCCNCCCCNC(=O)C(O)NC(=O)CCCCCCN=C(N)N (stereo not given)
inactive: Potency [1] | Potency [2] | Potency [3] | Potency [4] | PLD induction [5] -1.69% [at 7.66 µM]

O=P(O)(O)OC(Cn1cncn1)(Cn1cncn1)c1ccc(F)cc1F
inactive: Potency [1] | Potency [2] | Potency [3] | Potency [4] | Potency [5]

CS(=O)(=O)NC(=O)CCC/C=C\C[C@H]1C(=O)C[C@@H](O)[C@@H]1/C=C/[C@H](O)COc1ccccc1
inactive: Potency [1] | Potency [2] | Potency [3] | Potency [4] | Potency [5]

Cn1nnnc1SCC1=C(C(=O)O)N2C(=O)[C@@H](NC(=O)[C@H](OC=O)c3ccccc3)[C@H]2SC1
inactive: Potency [1] | Potency [2] | Potency [3] | Potency [4] | Potency [5]

CC(=O)OC[C@H]1O[C@@H](O[C@H]2[C@H](O)[C@@H](OC(=O)c3ccccc3C(=O)O)[C@H](O)O[C@@H]2COC(C)=O)[C@H](O)[C@@H](OC(=O)c2ccccc2C(=O)O)[C@@H]1O
inactive: Potency [1] | Potency [2] | Potency [3] | Potency [4] | PLD induction [5] 5.14% [at 0.306 µM]

Nc1ccn(C[C@@H](CO)OCP(=O)(O)O)c(=O)n1
inactive: Potency [1] | Potency [2] | Potency [3] | Potency [4] | PLD induction [5] -2.23% [at 7.66 µM]

C=C1CC2C3CCC4=CC(=O)C=C[C@]4(C)[C@@]3(F)[C@@H](O)C[C@]2(C)[C@@]1(O)C(=O)COC(C)=O (stereo not given in full)
inactive: Potency [1] | Potency [2] | Potency [3] | Potency [4] | PLD induction [5] -8.32% [at 7.66 µM]

O=C(NCCNCC(O)COc1ccc(O)cc1)N1CCOCC1 (stereo not given)
inactive: Potency [1] | Potency [2] | Potency [3] | Potency [4] | Potency [5]

C[C@H](/C=C/[C@H](C)C(C)(C)O)[C@H]1CC[C@H]2/C(=C/C=C3C[C@@H](O)C[C@H](O)C3)CCC[C@]12C
inactive: Potency [1] | Potency [2] | Potency [3] | Potency [4] | Potency [5]

CCCCOC(=O)C(=O)Nc1cccc(-c2nn[nH]n2)c1
inactive: Potency [1] | Potency [2] | Potency [3] | Potency [4] | Potency [5]

CCCCCCCCCCCCCCCCCCOP(=O)([O-])OC1CC[N+](C)(C)CC1
inactive: Potency [1] | Potency [2] | Potency [3] | Potency [4] | Potency [5]

NCCCC[C@H](NC(=O)[C@@H]1CCCN1C(=O)[C@@H]1CSSC[C@H](N)C(=O)N[C@@H](Cc2ccccc2)C(=O)N[C@@H](Cc2ccccc2)C(=O)N[C@@H](CCC(N)=O)C(=O)N[C@@H](CC(N)=O)C(=O)N1)C(=O)NCC(N)=O
inactive: Potency [1] | Potency [2] | Potency [3] | Potency [4] | Potency [5]

O=S(=O)(O)Oc1ccc(C(c2ccc(OS(=O)(=O)O)cc2)c2ccccn2)cc1
inactive: Potency [1] | Potency [2] | Potency [3] | Potency [4] | Potency [5]
